# According to PubChem BioAssay (NCI):
# About 83,000 compounds went through this panel and 20% of them were active in at least one assay; those are over-represented in the sample as a whole.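 Assay: single dose, 48 h. Readout: percent growth (0 = no net growth; negative = cell death). Active: <10.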 The source made the active and inactive calls.
# Tested on: MCF7 breast
# Experiment: NCI-60 one-dose screen, 48 h (100 = growth as untreated, 0 = no growth, -100 = all killed)
# Conditions: 10 µM unless noted
row,Compound,growth
1,Cc1nn(-c2cccc(Cl)c2)c(C)c1N=Nc1ccc(Br)cc1,89.4% (inactive)
2,O=C(N/N=C\c1cc(Br)ccc1O)c1ccncc1,2.38% (active)
3,CC(C)OC1OC(OC(C)C)C(OC(C)C)OC1OC(C)C (stereo not drawn),103% (inactive)
4,COc1ccc2c(c1)C1=NN(C(=O)CO)[C@H](c3ccc(OC(F)(F)F)cc3)[C@@H]1CC2,83.2% (inactive)
5,Cn1c(-c2ccccc2)cc(=O)n1-c1ccccc1,93.6% (inactive)
6,CC(C)(C)c1ccc(C(=O)Nc2sc3cc(O)ccc3c2C(N)=O)cc1,44% (inactive)
7,O=C1N(Cc2ccccc2Cl)c2ccccc2C12NN=C(c1ccccc1)S2 (stereo not drawn),53.5% (inactive)
8,CC(=O)c1ccc(N2C(=O)c3ccc(Oc4ccccc4)cc3C2=O)cc1,101% (inactive)
9,CC1CCCN(CCCCOc2ccc(-c3ccc(C#N)cc3)cc2)C1 (stereo not drawn),86.4% (inactive)
10,CNC(=O)c1c(NC(=O)c2cccc(C(F)(F)F)c2)sc2c1CCC(=O)C2,0.296% (active)
11,OC(COCc1ccccc1)COCc1ccccc1,92.6% (inactive)
12,CN1CCCN(CCNc2nccc(-c3c(-c4cccc(O)c4)nc4sccn34)n2)S1(=O)=O,74.1% (inactive)
13,CC(=O)NC1C(O[C@H]2C[C@H]3[C@@H]4CC=C5C[C@@H](O)CC[C@]5(C)[C@H]4CC[C@]3(C)[C@H]2[C@H](C)C(=O)CCC(C)C)OCC(O)C1O (stereo partly drawn),43.4% (inactive)
14,CN(C)c1nc(-c2cccs2)n2nc(-c3ccc(Cl)cc3)cc2n1,66.2% (inactive)
15,O=C1NN(C(=O)c2ccccc2)C(c2ccc(Cl)c(Cl)c2)=C/C1=C\c1ccccc1[N+](=O)[O-],8.91% [6.75 µM] (active)
16,COc1ccc(C(=O)OC2C(OC3C(O)COC(O[C@H]4C[C@H]5[C@@H]6CC=C7C[C@@H](O)CC[C@]7(C)[C@H]6CC[C@]5(C)[C@H]4[C@H](C)C(=O)CCC(C)C)C3OC(=O)C(C)C)OCC(O)C2O)cc1 (stereo partly drawn),3.21% (active)
17,CCSCC1CC(O)(c2ccccc2)C(c2ccccc2)C(c2ccc(F)cc2)O1 (stereo not drawn),1.86% (active)
18,Nc1c(N)c2ccccc2c2ccccc12,98.3% (inactive)
19,Cc1csc(N/N=C/c2ccncc2)n1,87.1% (inactive)
20,COc1ccc(-c2cc(C(=O)Nc3ccc(C)cc3)nc3[nH]c(=O)sc23)cc1,71.6% (inactive)
21,COc1ccccc1-[n+]1cc(-c2ccc(-c3ccccc3)cc2)n2c1CCCCC2,4.74% (active)
22,COc1ccc(/C=N/NC(N)=S)c(OC)n1,93.6% (inactive)
23,Nc1c(Br)cc2c(c1Br)Cc1cc(Cl)ccc1-2,80.6% (inactive)
24,Nc1nc(NC2CC2)cc(-c2cccc(Cl)c2Cl)n1,20.3% (inactive)
25,COc1cc2c(c(OC)c1O)C(=O)C(OC)C(c1ccc(O)c(O)c1)O2 (stereo not drawn),11% (inactive)

# Tested on: HCT-116 colon
# Experiment: as above
# Conditions: 10 µM unless noted
row,Compound,growth
1,COc1cc(C2CC(c3ccccc3)=NN2C=O)ccc1Oc1nc2c(c(=O)n(C)c(=O)n2C)n1C (stereo not drawn),79.9% (inactive)
2,COc1ccc2[nH]cc(C3(c4c[nH]c5ccc(OC)cc45)C(=O)Nc4ccc(F)cc43)c2c1,69% (inactive)
3,CC1=CC(=O)OC1C/C=C(\C)CCC1[C@@]2(C)CCC[C@@](C)(C(=O)O)C2CC[C@@]1(C)O (stereo partly drawn),27.9% (inactive)
4,CC1=C(/C=C/C(C)=C/C=C(C(=O)O)\C(C)=C\C(=O)O)C(C)(C)CCC1,105% (inactive)
5,CCN(CCC#N)c1ccccc1,105% (inactive)
6,CCCCOC(=O)c1cc(O)c(O)c(O)c1,64.9% (inactive)
7,COc1cccc(-c2nc3sccn3c2-c2ccnc(NCCN3CCCNS3(=O)=O)n2)c1,74.6% (inactive)
8,CC(=O)Oc1ccccc1C(=O)Nc1ncc([N+](=O)[O-])s1,3.62% (active)
9,Cc1ccc([C@H]2c3[nH]c4ccccc4c3C[C@H]3C(=O)N(CCCCCCC(=O)NO)CC(=O)N23)cc1,15.8% (inactive)
10,COc1ccc(-c2cc(-c3cn(-c4cccc(Cl)c4)nc3-c3ccc(OC)cc3)[nH]c(=S)n2)cc1,69.7% (inactive)
11,CCn1c(Cc2ccccc2Nc2c(Cl)cccc2Cl)nnc1SCC(=O)Nc1ccccc1C(F)(F)F,77.8% (inactive)
12,COc1cc(/C=C/c2cc(/C=C/c3ccc(O)c(OC)c3)n(C(=O)c3ccccc3Br)n2)ccc1O,6.9% (active)
13,CCOC(=O)C(Cc1ccccc1)n1c(O)c(/C=N/c2ncc(Cc3ccc(Cl)cc3Cl)s2)sc1=S (stereo not drawn),1.61% (active)
14,Cc1nn(-c2cccc(Cl)c2)c(C)c1N=Nc1ccc(Br)cc1,89.5% (inactive)
15,O=C(N/N=C\c1cc(Br)ccc1O)c1ccncc1,21% (inactive)
16,CC(C)OC1OC(OC(C)C)C(OC(C)C)OC1OC(C)C (stereo not drawn),88.5% (inactive)
17,COc1ccc2c(c1)C1=NN(C(=O)CO)[C@H](c3ccc(OC(F)(F)F)cc3)[C@@H]1CC2,92.5% (inactive)
18,Cn1c(-c2ccccc2)cc(=O)n1-c1ccccc1,100% (inactive)
19,CC(C)(C)c1ccc(C(=O)Nc2sc3cc(O)ccc3c2C(N)=O)cc1,74% (inactive)

row,Compound,growth
1,O=C1N(Cc2ccccc2Cl)c2ccccc2C12NN=C(c1ccccc1)S2 (stereo not drawn),43% (inactive)
2,CC(=O)c1ccc(N2C(=O)c3ccc(Oc4ccccc4)cc3C2=O)cc1,104% (inactive)
3,CC1CCCN(CCCCOc2ccc(-c3ccc(C#N)cc3)cc2)C1 (stereo not drawn),87.8% (inactive)
4,CNC(=O)c1c(NC(=O)c2cccc(C(F)(F)F)c2)sc2c1CCC(=O)C2,0.607% (active)
5,OC(COCc1ccccc1)COCc1ccccc1,99% (inactive)
6,CN1CCCN(CCNc2nccc(-c3c(-c4cccc(O)c4)nc4sccn34)n2)S1(=O)=O,21.2% (inactive)
7,CC(=O)NC1C(O[C@H]2C[C@H]3[C@@H]4CC=C5C[C@@H](O)CC[C@]5(C)[C@H]4CC[C@]3(C)[C@H]2[C@H](C)C(=O)CCC(C)C)OCC(O)C1O (stereo partly drawn),31.8% (inactive)
8,CN(C)c1nc(-c2cccs2)n2nc(-c3ccc(Cl)cc3)cc2n1,6.95% (active)
9,O=C1NN(C(=O)c2ccccc2)C(c2ccc(Cl)c(Cl)c2)=C/C1=C\c1ccccc1[N+](=O)[O-],5.02% [6.75 µM] (active)
10,COc1ccc(C(=O)OC2C(OC3C(O)COC(O[C@H]4C[C@H]5[C@@H]6CC=C7C[C@@H](O)CC[C@]7(C)[C@H]6CC[C@]5(C)[C@H]4[C@H](C)C(=O)CCC(C)C)C3OC(=O)C(C)C)OCC(O)C2O)cc1 (stereo partly drawn),10.3% (inactive)
11,CCSCC1CC(O)(c2ccccc2)C(c2ccccc2)C(c2ccc(F)cc2)O1 (stereo not drawn),-31.2% (active)
12,Nc1c(N)c2ccccc2c2ccccc12,114% (inactive)
13,Cc1csc(N/N=C/c2ccncc2)n1,97.6% (inactive)
14,COc1ccc(-c2cc(C(=O)Nc3ccc(C)cc3)nc3[nH]c(=O)sc23)cc1,66.2% (inactive)
15,COc1ccccc1-[n+]1cc(-c2ccc(-c3ccccc3)cc2)n2c1CCCCC2,6.3% (active)
16,COc1ccc(/C=N/NC(N)=S)c(OC)n1,99.2% (inactive)
17,Nc1c(Br)cc2c(c1Br)Cc1cc(Cl)ccc1-2,97.1% (inactive)
18,Nc1nc(NC2CC2)cc(-c2cccc(Cl)c2Cl)n1,42.2% (inactive)
19,COc1cc2c(c(OC)c1O)C(=O)C(OC)C(c1ccc(O)c(O)c1)O2 (stereo not drawn),3.39% (active)
